Compound activity as filed in PubChem BioAssay.
Hits are enriched below; roughly 1.2% of the tested compounds scored in any of these assays.
Tb PGK inh: qHTS Assay to Find Inhibitors of Phosphoglycerate Kinase; 0.043% of 380,000 active; PGK/GAPDH coupled, Kinase-Glo luminescence, 60 min; Potency, µM (highest dose often 57.5 µM), for inactives: top-dose activity change, negative = inhibition, hits mostly inhibitors; Phosphoglycerate kinase, glycosomal (Trypanosoma brucei brucei), P07378; AID 602233, 2012; note: potency is the fitted concentration of half-maximal effect; nearly all actives have a fitted effect of over 60% in size
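Recombinant glycosomal PGK reaction used 1,3-bisphosphoglycerate generated in-well by GAPDH (100nM final) in 100mM TEA pH 7.6, 5mM MgCl2, 0.01% Tween-20. After 60 minutes at room temperature, ATP was read by Kinase-Glo Plus luminescence end-point.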
PI5P4K alpha inh: qHTS for Inhibitors of phosphatidylinositol 5-phosphate 4-kinase (PI5P4K) | PI5P4Kalpha enzyme, ADP-Glo luminescence, 60 min; active compounds read low | Phosphatidylinositol 5-phosphate 4-kinase type-2 alpha (Homo sapiens), P48426 | AID 652105, 2013 | 1.2% of 330,000 active | max response, %; active = max response of -50% or lower; inconclusive = between -30% and -50%; inactive = -30% or higher; note: value at the top dose of about 77 µM
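Single end-point luminescence (ADP-Glo) quantified ADP from PI5P4Kalpha turnover; ATP 5 microM final, 1 h at RT, 0.1% CHAPS and 0.28 mM EGTA in HEPES pH 7.4.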
PI4K2A inh: qHTS for small molecular inhibitors of PI4K2A | activity change, negative = inhibition, % at 76.9 µM | purified PI4K2A, ADP-Glo luminescence, 1 h; active compounds read low | 0.13% of 420,000 active | Phosphatidylinositol 4-kinase type 2-alpha (Homo sapiens), Q9BTU6; in the data active = activity change below about -50%; inconclusive = mostly about -30% to -49%;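 note: -100% = wells without enzyme as full effect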
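Compounds are screened against recombinant PI4K2A using PI as substrate and ATP, the latter dispensed at 300 microM. Reactions run one hour at ambient temperature before ADP-Glo detection; full inhibition defined by wells lacking enzyme.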
KAT2A inh: qHTS Assay for Inhibitors of GCN5L2 | Histone acetyltransferase KAT2A (Homo sapiens), Q92830 | GCN5L2 HAT assay, ThioGlo1 CoA-SH fluorescence | Potency, µM (doses to about 58.9 µM), inactives show top-dose activity change, negative = inhibition, actives largely listed as inhibitors | 0.21% of 390,000 active; note: potency is the fitted concentration of half-maximal effect
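Titration-based screen in which CoA formation is detected via maleimide probe ThioGlo1 (50uM) turning fluorescent on thiol reaction; substrates H3(1-25) 75uM and acetyl-CoA 70uM, GCN5L2 20nM, 20 min incubation at room temperature.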
RGS12 GoLoco inh: qHTS Assay for Inhibitors of RGS12 GoLoco Motif Activity (Red Fluorophore); 0.44% of 230,000 active; AID 880, 2007; Gai1:RGS12 GoLoco peptide FP, rhodamine, 10 min; Potency, µM (doses to about 61.6 µM), without a hit: top-dose activity, negative = inhibition, usual class: inhibitors; active = well fitted inhibition curve with a large enough effect, not every such curve was filed as active; inactive = no such curve, though single readings can be large or run the other way; note: potency is the fitted concentration of half-maximal effect; nearly all actives have a fitted effect of over 30% in size
Target sequence (P63096 whole entry, looked up): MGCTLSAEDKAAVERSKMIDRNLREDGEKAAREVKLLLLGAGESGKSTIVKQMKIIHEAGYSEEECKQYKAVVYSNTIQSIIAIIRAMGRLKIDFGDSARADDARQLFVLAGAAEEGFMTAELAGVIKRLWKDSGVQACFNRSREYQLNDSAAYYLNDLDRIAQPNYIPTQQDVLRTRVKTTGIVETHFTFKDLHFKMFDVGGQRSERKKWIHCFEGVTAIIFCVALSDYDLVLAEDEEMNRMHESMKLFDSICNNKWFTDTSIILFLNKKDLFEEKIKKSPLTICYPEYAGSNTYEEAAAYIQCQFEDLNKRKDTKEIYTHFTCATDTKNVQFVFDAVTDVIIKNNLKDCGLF
Pin1 inhibitor: qHTS Assay to Find Inhibitors of Pin1. 0.009% of 390,000 active. Potency, µM (doses to about 115 µM), without a hit: at the top dose activity, negative = inhibition, actives largely listed as inhibitors. Pin1 FP peptide displacement, HiFluor488, 10 min; active = well fitted inhibition curve with a large enough effect in the polarisation, with a control signal flat, not every such curve was filed as active; inconclusive = small, poorly fitted or top-dose-only effect, or effect the other way, or a change in a side signal; inactive = no such curve, though single readings can be large or run the other way; the % refers to the polarisation; note: potency is the fitted concentration of half-maximal effect
Target sequence (Q13526 whole entry, looked up): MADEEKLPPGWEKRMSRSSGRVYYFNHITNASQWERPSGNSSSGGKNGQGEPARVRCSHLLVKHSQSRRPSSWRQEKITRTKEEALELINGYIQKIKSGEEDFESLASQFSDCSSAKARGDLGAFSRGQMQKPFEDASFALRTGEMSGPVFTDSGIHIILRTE
Numbers without * were called inactive. Unless noted, calls come from the whole dose curve; as a rule, active = well fitted curve in the direction sought with a large enough effect; inconclusive = small, poorly fitted or top-dose-only effect, or another doubt; inactive = no such curve, though single readings can be large; an effect the other way counts as inactive or inconclusive. Unless noted, % is set by controls: 0 for no effect and ±100 for the full control effect.

For COc1cccc(C2C(C(=O)c3cc4ccccc4o3)=C(O)C(=O)N2c2cc(C)on2)c1 (stereo unspecified) the results were Tb PGK inh 6%, PI5P4K alpha inh -3, PI4K2A inh 4, KAT2A inh -7% and Pin1 inhibitor -1%.
Screening CCc1ccc(N=C2NC(=O)/C(=C/c3ccc(OCC(=O)O)cc3)S2)cc1 returned Tb PGK inh inconclusive, PI5P4K alpha inh inconclusive, PI4K2A inh -5, KAT2A inh -9% and Pin1 inhibitor -1%.
For C/C=C\C=C/C(=O)Nc1cccc(C2=NOC3(C2)C[C@H](C(N)=O)N(C(=O)CC)C3)c1 (stereo partly specified) the results were Tb PGK inh -6%, PI5P4K alpha inh -4, PI4K2A inh -29, KAT2A inh -10%, RGS12 GoLoco inh -27% and Pin1 inhibitor 14%.
For Oc1[nH]c2ccc(Br)cc2c1N=NC(=S)N1CCOCC1 the results were Tb PGK inh 4%, PI5P4K alpha inh -54*, PI4K2A inh 16, KAT2A inh -10%, RGS12 GoLoco inh 3% and Pin1 inhibitor inconclusive.
`CN1CCc2c(sc3c2C(=O)NC(c2ccccn2)N3)C1` (stereo unspecified) gave Tb PGK inh inactive, PI4K2A inh -23, KAT2A inh -8%, RGS12 GoLoco inh 28µM* and Pin1 inhibitor inconclusive.
Screening CCOC(=O)c1c(C)[nH]c(C(=O)OC(C)C(=O)Nc2ccccc2OC)c1C (stereo unspecified) returned Tb PGK inh -1%, PI5P4K alpha inh 0, PI4K2A inh 5, KAT2A inh -3% and Pin1 inhibitor 10%.
Screening O=Cc1cc(N=Nc2cccc(C(=O)O)c2)ccc1O returned Tb PGK inh -6%, PI5P4K alpha inh -79*, PI4K2A inh -12, KAT2A inh -27%, RGS12 GoLoco inh 1% and Pin1 inhibitor -15%.
Screening Cc1cc(=O)oc(C)c1C(=O)n1nc(C)c2c1C[C@@H]1[C@H]2C1(C)C returned Tb PGK inh -9%, PI5P4K alpha inh 1, PI4K2A inh 4, KAT2A inh -7% and Pin1 inhibitor -5%.
Screening Cc1ccc(C2C(C#N)=C(N)Oc3n[nH]c(-c4cccs4)c32)cc1 (stereo unspecified) returned Tb PGK inh 4%, PI5P4K alpha inh inconclusive, PI4K2A inh 1, KAT2A inh -1%, RGS12 GoLoco inh 0% and Pin1 inhibitor -1%.
`c1ccc(Cn2c(SCc3nc4ccccc4s3)nnc2-c2ccco2)cc1` gave Tb PGK inh -9%, PI5P4K alpha inh -73*, PI4K2A inh inconclusive, KAT2A inh -12%, RGS12 GoLoco inh 21% and Pin1 inhibitor -15%.
`CCOc1cc(/C=N/N=C2/NC(=O)C(CC(=O)O)S2)ccc1OCc1ccc(Cl)cc1Cl` (stereo unspecified) gave Tb PGK inh inconclusive, PI5P4K alpha inh -63*, PI4K2A inh -13, KAT2A inh -10% and RGS12 GoLoco inh 8%.
Oc1ccc(N=Nc2ccccc2-c2nn[nH]n2)c(O)c1 was read as PI5P4K alpha inh -63*, PI4K2A inh -9, KAT2A inh -3% and Pin1 inhibitor inconclusive.
For O=c1ccc2[n+]([O-])c3ccc(O)cc3oc-2c1 the results were Tb PGK inh -21%, PI5P4K alpha inh -23, PI4K2A inh -5, KAT2A inh inconclusive and RGS12 GoLoco inh 10µM*.
Screening C/C(=N/NC(=O)CNC(=O)c1ccccc1F)c1ccc2c(c1)CCCC2 returned Tb PGK inh 4%, PI5P4K alpha inh -67*, PI4K2A inh -2, KAT2A inh 0%, RGS12 GoLoco inh 8% and Pin1 inhibitor 1%.
CCOc1cc(/C=C2/C(=O)N(c3ccccc3)N=C2C)ccc1OC(=O)c1cccs1 was read as Tb PGK inh inactive, PI4K2A inh -52*, KAT2A inh -6%, RGS12 GoLoco inh 9% and Pin1 inhibitor 7%.
`CCCCCCCCCCCCCCC(C(=O)O)C(O)(CC(=O)OC)C(=O)O` (stereo unspecified) gave KAT2A inh 13µM* and RGS12 GoLoco inh -2%.
